# DAX1 inh-1: DAX1 (NR0B1) inhibition, primary screen | inhibition, % at 6.8 µM | 1.1% of 370,000 active | HEK293T StAR-luciferase reporter, SF-1/DAX-1 repression relief;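 active means inhibition above the mean over all tested compounds plus 3 SD, cut at about 3.6% in these data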;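 further: 0% = DAX-1 cells with DMSO and 100% = cells lacking DAX-1 with DMSO; higher inhibition means more luminescence from relief of DAX-1 repression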
# ssDAF12 agonist: activates DAF-12 receptor from parasite S. stercoralis | HEK293 ssDAF-12/GRIP1 lit1-tk-luc reporter, luminescence; % of 3 µM dafachronic acid response | activation, % at 6.8 µM | 1% of 370,000 active | AID 652126;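 active means activation above the mean over all tested compounds plus 3 SD, cut at about 0.9% in these data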;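 further: 0% = DMSO-only wells and 100% = 3 µM delta7-dafachronic acid wells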
# DAX1 inh-2: inhibitors of human orphan nuclear receptor DAX1 (NR0B1); P51843; HEK293 Gal4-DAX1 luciferase reporter, luminescence; inhibition, % at 6.75 µM; 0.99% of 340,000 active; AID 504766;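 active means inhibition above the mean over all tested compounds plus 3 SD, cut at about 4.2% in these data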;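 further: 0% = DAX1-transfected cells with DMSO and 100% = empty-vector control cells with DMSO; inhibition shows as a rise in luminescence from relieved DAX1 repression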
# Target sequence (P51843 207-470 limits assumed): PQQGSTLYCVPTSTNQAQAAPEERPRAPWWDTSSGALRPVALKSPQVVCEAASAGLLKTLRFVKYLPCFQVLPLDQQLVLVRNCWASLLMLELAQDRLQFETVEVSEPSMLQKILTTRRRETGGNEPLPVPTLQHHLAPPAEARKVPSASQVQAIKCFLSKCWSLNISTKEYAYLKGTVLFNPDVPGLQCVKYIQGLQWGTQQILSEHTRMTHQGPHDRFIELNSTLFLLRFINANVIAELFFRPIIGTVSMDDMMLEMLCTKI
# SMARCA2 activ: SMARCA2 function activation, primary screen. MG213 cells, MMTV-luciferase reporter, dexamethasone, overnight. activation, % at 9.1 µM. 1% of 370,000 active; in the data active means activation above about 7.8%;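 further: 0% = vehicle wells and 100% = reference activator wells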
# hgDAF12 agonist: activates the H. glycines DAF-12 receptor ligand-binding domain; HEK293 GAL4-hgDAF12 UAS-luciferase reporter, agonist luminescence; normalized to butyrate control; activation, % at 6.8 µM; 1.8% of 370,000 active;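 active means activation above a cutoff set at the mean of all screened compounds plus 3 SD, cut at about 10% in these data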;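 further: 0% = DMSO wells and 100% = sodium butyrate wells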
# hcDAF-12 act: activators of H. contortus DAF-12 nuclear receptor. HEK293 hcDAF-12 lit1-tk-luc reporter, luminescence; 0% DMSO, 100% Δ7-dafachronic acid. activation, % at 6.8 µM. 1.4% of 370,000 active;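 active means activation above the mean of all tested compounds plus 3 SD, cut at about 5.5% in these data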;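 further: 100% = response to 3 µM Δ7-dafachronic acid high control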
# DAX1 inh confirm: NR0B1 (human) inhibition, confirmation. shares compounds with DAX1 inh-1. HEK293T StAR-promoter luciferase reporter, SF-1/DAX-1 repression. inhibition, % at 6.8 µM. 87% of 2,400 active;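 active means inhibition above the average of every tested compound plus 3 SD, cut at about 3.8% in these data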;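 further: 0% = DAX-1 cells with DMSO and 100% = no DAX-1 control cells with DMSO; active compounds raise luminescence by relieving repression of the StAR reporter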
# SF1 mutant ctr: nonselective inhibitor or artifact in SF-1 mutant DAX1 counter-screen | inhibition, % at 6.8 µM | HEK293 StAR-luciferase, SF-1 AF2 mutant, luminescence | 78% of 2,400 active | AID 652136 | shares compounds with DAX1 inh-1;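 active means inhibition above the mean of all tested compounds plus 3 SD, cut at about 3% in these data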;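 further: 0% = DAX-1 transfected cells with DMSO and 100% = cells without DAX-1 with DMSO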
# SMARCA2 act conf: confirmation of SMARCA2 (BRM) function activators | AID 652260 | activation, % at 9.1 µM | MG213 cells, MMTV-luciferase with dexamethasone, luminescence, overnight; MG213 cells expressing E1A, Rb sequestered; DMSO wells 0%, reference activator 100% | shares compounds with SMARCA2 activ | 30% of 3,500 active;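 active means activation above its plate's cutoff, the mean activation of tested wells plus 3 SD, cut at about 7.9% in these data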
# VP16 Luc act: counter-screen for SMARCA2 activators: GAL4-VP16 luciferase reporter activation; 41% of 3,500 active; activation, % at 9.1 µM; shares compounds with SMARCA2 activ; HEK293 GAL4-VP16 pG5luc reporter, luciferase luminescence; scaled: DMSO wells 0%, SAHA wells 100%;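 active means activation above the solvent-only control well mean plus 3 SD, averaged across control plates, cut at about 5.2% in these data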
# LXRb hcDAF ctr: LXR-beta agonism as hcDAF-12 counter-screen. shares compounds with hcDAF-12 act. HEK293 Gal4-LXR tk-luc reporter, luminescence, 24 h; normalized: DMSO 0%, positive control 100%. activation, % at 6.8 µM. 3,400 tested, under 10 active;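 active means mean percent activation of the reporter above a cutoff set as the average over tested compounds plus their standard deviation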
# Target sequence (P55055 whole entry, looked up, the tested form may be a part): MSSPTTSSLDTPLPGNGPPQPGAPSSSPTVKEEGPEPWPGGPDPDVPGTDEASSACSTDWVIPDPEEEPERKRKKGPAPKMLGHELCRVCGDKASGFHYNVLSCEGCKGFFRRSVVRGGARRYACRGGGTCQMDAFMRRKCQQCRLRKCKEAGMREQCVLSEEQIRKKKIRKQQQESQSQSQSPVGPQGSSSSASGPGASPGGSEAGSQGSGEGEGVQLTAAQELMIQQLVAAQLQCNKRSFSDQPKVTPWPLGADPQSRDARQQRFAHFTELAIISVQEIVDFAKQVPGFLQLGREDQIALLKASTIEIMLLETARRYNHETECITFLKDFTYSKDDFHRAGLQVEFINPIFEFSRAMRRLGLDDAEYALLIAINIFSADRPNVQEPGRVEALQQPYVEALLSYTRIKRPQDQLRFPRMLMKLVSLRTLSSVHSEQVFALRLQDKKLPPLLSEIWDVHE
# hcDAF12 ag: hcDAF-12 agonism, confirmation assay; AID 743032; HEK293 hcDAF-12 lit1-tk-luc reporter, luminescence; % of Δ7-dafachronic acid response; activation, % at 6.8 µM; 61% of 3,400 active; shares compounds with hcDAF-12 act;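 active means mean activation across triplicate tests above the threshold derived from the earlier primary screen, cut at about 5.5% in these data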;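 further: 0% = DMSO only wells and 100% = 3 µM Δ7-dafachronic acid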
# hgDAF12 conf: confirmation of H. glycines DAF-12 agonists; HEK293 GAL4-hgDAF12 luciferase reporter, agonist mode; percent of butyrate response; AID 743050; 80% of 3,300 active; shares compounds with hgDAF12 agonist; activation, % at 6.8 µM;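 active means mean activation over triplicate wells above the hit cutoff derived from the earlier primary screen, cut at about 11% in these data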;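 further: 0% = DMSO low control and 100% = 2 mM sodium butyrate high control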
# LXR ag 2: activates human LXR-beta, counter-screen for DAF-12 agonists | shares compounds with hgDAF12 agonist | HEK293 Gal4-LXR luciferase reporter, 24 h | activation, % at 6.8 µM | 3,300 tested, under 10 active | AID 743051;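 active means mean activation of the triplicate above a set limit carried over from the primary screen, none filed active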
# The depositor's hits bear a star; · = no result given. Compounds with a hit are over-represented: about 4.8% of the library has one in this group of screens.
SMILES,DAX1 inh-1,ssDAF12 agonist,DAX1 inh-2,SMARCA2 activ,hgDAF12 agonist,hcDAF-12 act,DAX1 inh confirm,SF1 mutant ctr,hgDAF12 conf,LXR ag 2,others
COC(=O)C/C=C/[C@@H](C)[C@H](NC(=O)OCC(Cl)(Cl)Cl)c1ccc(-c2ccccc2)cc1,-1,-2,·,-1,1,-2,·,·,·,·,
Cc1ccc(CN2CC(C(=O)Nc3cc(C)ccn3)CC2=O)cc1 (configuration not stated),11*,0,2,10*,22*,3,12*,3.1*,22*,0,SMARCA2 act conf=17*;VP16 Luc act=6.3*
Cc1ccc(OCc2nnc(SCC(=O)Nc3ccc(OCc4ccccc4)cc3)n2-c2ccc(Cl)cc2)cc1,1,0,·,-6,-2,-1,·,·,·,·,
CC1Cc2ccccc2N1C(=O)/C=C/c1cccc(F)c1 (configuration not stated),6.1*,1,3,8.2*,16*,5,7.6*,6.9*,16*,1,SMARCA2 act conf=5;VP16 Luc act=9.9*
O=C(Nc1ccccc1)Nc1ccc2ocnc2c1,0,-1,1,0,6,1,·,·,·,·,
O=C(Nc1ccc2c(c1)OCO2)C(=O)c1c[nH]c2ccccc12,18*,1,2,9.2*,13*,9.3*,17*,6.5*,19*,1,SMARCA2 act conf=4;VP16 Luc act=7.7*
Cc1ccc(NC(=O)C2CC3CCC2C3)cc1 (configuration not stated),·,0,·,·,7,-1,·,·,·,·,
c1ccc(-c2noc(-c3ccccc3-c3ccccc3)n2)cc1,0,-1,0,2,0,-1,·,·,·,·,
NC(=O)c1cc(Cl)ccc1OCC(=O)Nc1ccc2c(c1)OCO2,12*,0,1,5,16*,2,12*,8.7*,15*,1,
Cc1ccc(Nc2ncc3c(n2)CC(C)CC3=O)c(C)c1 (configuration not stated),2,0,4,8.2*,10,7.1*,·,·,·,·,SMARCA2 act conf=8.3*;VP16 Luc act=4;LXRb hcDAF ctr=1;hcDAF12 ag=5
Cc1nn(Cc2c(F)c(F)c(F)c(F)c2F)c(C)c1NC(=O)c1cccc(COc2ccccc2Cl)c1,1,0,-3,13*,20*,4,·,·,9,0,SMARCA2 act conf=4;VP16 Luc act=13*
COc1ccc(-c2coc3cc(O)ccc3c2=O)cc1OC,1,-1,2,5,9,0,·,·,·,·,
COc1cccc(NC(=O)c2ccc3c(c2)N(C)CCS3)c1,8.7*,1,1,4,16*,6.2*,10*,9.3*,18*,1,
Cc1ccc(S(=O)(=O)NN/C(=N/S(=O)(=O)c2ccccc2)c2ccccc2)cc1,0,-1,0,-4,0,-2,·,·,·,·,
C1=Cc2ccccc2Nc2ccccc21,-1,0,1,-2,1,2,·,·,·,·,
O=C(O)c1ccccc1/C=N/NC(=O)C1CCCCC1,1,-1,-1,1,0,1,·,·,·,·,
COc1ccc(-c2coc3cc(OC)cc(OC)c3c2=O)cc1,3,-1,0,4,4,1,·,·,·,·,
COc1cccc(Cn2ncc3c4sc(S(C)=O)cc4n(C)c3c2=O)c1 (configuration not stated),·,-2,·,·,0,-4,·,·,·,·,
CCOC(=O)c1ccc(N/C=C/C(=O)c2ccco2)cc1,4.7*,0,2,3,15*,3,12*,7.1*,17*,1,
Cc1ccc(-c2nc3ccc(C)cn3c2Cc2ccccn2)cc1,5.8*,0,·,1,14*,3,10*,4.5*,5,1,
N#C/C(=N\Nc1ccc(F)cc1)C(=N)N1CCCCCC1,7.0*,0,4.4*,12*,14*,9.2*,15*,4.0*,18*,1,SMARCA2 act conf=15*;VP16 Luc act=19*;LXRb hcDAF ctr=1;hcDAF12 ag=7.3*
O=C(NCc1ccccn1)c1ccc(Cl)s1,0,-1,1,-2,-1,1,·,·,·,·,
CC(=O)O[C@@H]1[C@H]2[C@@H](C[C@@H](C)[C@@H]3C=CC(=O)[C@@]13C)OC(=O)[C@@H]2C,0,-1,0,-1,2,-1,·,·,·,·,
Cn1c(=O)[nH]c(=O)c2c1nc(N1CCCCC1)n2CCSc1nc2ccccc2o1,-1,0,1,-1,3,0,·,·,·,·,
C#CCn1c2ccccc2c2nc3ccccc3nc21,2,1,2,9.3*,9,7.1*,·,·,·,·,SMARCA2 act conf=5;VP16 Luc act=3;LXRb hcDAF ctr=1;hcDAF12 ag=5
O=c1c2c(nc3cc(-c4ccc(F)cc4)[nH]n13)CCC2,4.1*,0,1,12*,15*,6.4*,·,·,17*,1,SMARCA2 act conf=13*;VP16 Luc act=12*
O=C(Nc1ccc(N2CCCC2)c(Cl)c1)c1ccccc1F,5.1*,0,4,2,22*,3,14*,4.8*,16*,1,
COc1ccc(-c2cc(C)nc3c(-c4ccccc4)cnn23)cc1,12*,0,0,0,14*,5,15*,7.8*,9,1,

# Screens from PubChem BioAssay.
